Laboratory results published in PubChem BioAssay AID1850 (Southern Research Specialized Biocontainment Screening …, 2009).
Hit rate of the full screen: of about 310,000 compounds, about 1,000 (0.32%) were called active. How the calls were made is not given here. Not all results are given here. Measured potencies and affinities stand elsewhere.

Assay: Inhibition of PhoP regulon, Salmonella typhi GFP reporter cells, confirmation, 4 h (AID 1850);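 further: 0% = induced wells with vehicle and 100% = uninduced wells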
Conditions: Salmonella Typhi PhoP-promoter GFP reporter, fluorescence, at 50 µM, active compounds read high

Compound	inhibition
Cc1ccccc1NC(=O)c1ccco1	-6.44% (inactive)
COc1ccc(/C=C2\CCCC3C2=NC(=S)NC3c2ccc(OC)cc2)cc1 (stereo unspecified)	-6.47% (inactive)
COc1ccccc1-c1nc(-c2ccc(Br)cc2)no1	19.9% (inactive)
CC1CCCCN1CCNC(=O)c1ccc2c(c1)N(Cc1cccc(Cl)c1)C(=O)c1ccccc1S2=O (stereo unspecified)	-21.9% (inactive)
Cc1ccc(CNC(=O)C2CC(c3ccc(C(F)(F)F)cc3)=NO2)o1 (stereo unspecified)	-0.47% (inactive)
CCCc1cc(C(=O)OC)c(NC(=O)OCC)s1	0.48% (inactive)
COC(=O)CNC(=O)c1ccc(NS(=O)(=O)c2cc([N+](=O)[O-])ccc2Cl)cc1	-1.71% (inactive)
CN(C)C(=O)c1ccc(-n2cnc3ccccc3c2=O)cc1	6.15% (inactive)
Cc1cc(O)c2c(c1)C(=O)c1cc(O)cc(O)c1C2=O	-20.4% (inactive)
COc1cc(NC(=O)c2cccs2)c(C(=O)OCC(=O)NC(=O)NCc2ccccc2)cc1OC	-3.62% (inactive)
O=C(COC(=O)c1ccc([N+](=O)[O-])s1)Nc1ccccc1	4.19% (inactive)
NS(=O)(=O)c1ccc(NC(=O)COC(=O)c2ccc([N+](=O)[O-])s2)cc1	9% (inactive)
S=c1[nH]nc(COc2ccc(Cl)cc2)n1-c1ccc(Cl)cc1	2.37% (inactive)
Cc1ccc(N=Nc2ccc(O)c3ncccc23)cc1	-8.35% (inactive)
Cc1ccccc1N=Nc1ccc(O)c2ncccc12	-0.137% (inactive)
CCOc1ccc(N(CC(=O)NC2CCCCC2)C(=O)CCC(=O)Nc2cc(C)ccn2)cc1	2.46% (inactive)
COc1ccc(C(CCN)c2ccc3c(c2)OCO3)cc1 (stereo unspecified)	-14.2% (inactive)
COc1ccc(C(CCNCc2ccc(N(C)C)cc2)c2ccccc2)cc1 (stereo unspecified)	6.13% (inactive)
Cc1ccccc1OCCN1C(=O)c2ccccc2C1=O	-6.01% (inactive)
CCCNC(=O)COC(=O)c1ccc(S(=O)(=O)N2CCCCCC2)cc1	-7.39% (inactive)
CCCCCCC(=O)N1CCN(c2cc3c(cc2F)c(=O)c(C(=O)O)cn3CC)CC1	-12.4% (inactive)
CCCCCCCCCC(=O)N1CCN(c2cc3c(cc2F)c(=O)c(C(=O)O)cn3CC)CC1	-9.96% (inactive)
CCCCCCCCC(=O)N1CCN(c2cc3c(cc2F)c(=O)c(C(=O)O)cn3CC)CC1	-9.35% (inactive)
C=CCNC(=S)N1CCN(c2ncc3c(=O)c(C(=O)O)cn(CC)c3n2)CC1	-7.57% (inactive)

Compound	inhibition
CCn1cc(C(=O)O)c(=O)c2cnc(N3CCN(C(=S)Nc4ccccc4)CC3)nc21	7.15% (inactive)
CCCCCCCC(=O)N1CCN(c2cc3c(cc2F)c(=O)c(C(=O)O)cn3CC)CC1	9.58% (inactive)
Cn1ccnc1SCC(=O)NC1CCCC1	-6.69% (inactive)
Cc1cccc2cc(CN(C(=O)c3cccc([N+](=O)[O-])c3)C(C)C)c(=O)[nH]c12	-4.34% (inactive)
COc1ccc(NC(=O)c2nc3nc(C)cc(C(F)F)n3n2)cc1OC	-3.09% (inactive)
CC(C)(C)c1ccc(CS(=O)(=O)CC2(O)CCN(C(=O)c3cccc(C(F)(F)F)c3)CC2)cc1	-0.12% (inactive)
CS(=O)(=O)c1ccc(Cl)c(NC(=O)COC(=O)Cc2c[nH]c3ccccc23)c1	-1.58% (inactive)
Cc1cc(N(CCO)CCO)ccc1N=Nc1cc(F)ccc1F	22.3% (inactive)
CCCOc1cccc(C(=O)Nc2cccc3ncccc23)c1	-5.81% (inactive)
CCOc1ccc(S(=O)(=O)N2CCN(C(=O)c3sccc3C)CC2)cc1	-3.32% (inactive)
CCOC(=O)c1cn(CC)c2cc(N3CCCCC3)c(F)cc2c1=O	-24.8% (inactive)
CCCCCCn1cc(C(=O)O)c(=O)c2cc(F)c(N3CCN(C(=O)OCC)CC3)cc21	-8.26% (inactive)
CCCCCCn1cc(C(=O)O)c(=O)c2cc(F)c(N3CCN(C)CC3)cc21	-6.43% (inactive)
CCCCNc1nnc(SCC(=O)N2CCN(S(=O)(=O)c3ccc4ccccc4c3)CC2)s1	-3.79% (inactive)
CC(=O)Nc1cccc(C(=O)OC(C)C(=O)NC2CCCc3ccccc32)c1 (stereo unspecified)	-2.01% (inactive)
CCNc1cc(N2CCOCC2)nc(SC)n1	7.57% (inactive)
COc1c(F)c(F)cc2c(=O)c(C(=O)O)cn(C3CC3)c12	1.27% (inactive)
COC(=O)C(c1cc(OC)c(O)c(OC)c1)(N1CCNC(C)C1)C(F)(F)F (stereo unspecified)	-16.6% (inactive)
O=C(O)c1cn(-c2ccc(N3CCCC3)c(F)c2)c2c(F)c(F)c(F)cc2c1=O	-7.01% (inactive)
CCOC(=O)c1cn(C2CC2)c2c(F)c(NCCCN(C)C)c(F)cc2c1=O	4.81% (inactive)
Cc1cccc(-c2cc(=O)c(C(=O)O)cn2-c2ccc(F)cc2F)c1	-13.4% (inactive)
O=C(O)c1cn(C2CCCCC2)c2ccccc2c1=O	2.42% (inactive)
CCOC(=O)c1cn(C2CC2)c2c(F)c(F)c(F)cc2c1=O	5.55% (inactive)
O=C(Nc1cccnc1)C1CC(c2ccccc2O)=NO1 (stereo unspecified)	-2.59% (inactive)

Compound	inhibition
CCNc1nc(NCC)nc(OCCOC(=O)c2ccccc2)n1	-3.56% (inactive)
COc1cc(CNCCN2CCOCC2)ccc1OCc1ccccc1Cl	8.72% (inactive)
COc1cccc(C2c3[nH]c4ccccc4c3C[C@H]3C(=O)N(c4ccccc4C(=O)N4CCC(C(=O)O)CC4)C(=O)N23)c1 (stereo partly specified)	-4.46% (inactive)
O=C(c1cccc(F)c1)N1CCN(C(=O)c2cc3nc(-c4ccco4)cc(C(F)(F)F)n3n2)CC1	-3.4% (inactive)
COc1cc(NC(=O)Cc2ccc(F)cc2)cc(OC)c1OC	-5.66% (inactive)
CCOC(=O)Cc1csc(NC(NC(=O)CC)(C(F)(F)F)C(F)(F)F)n1	0.93% (inactive)
CC1CCCCC1NC(=O)COC(=O)COc1ccccc1Cl (stereo unspecified)	-4.09% (inactive)
O=C(CCS(=O)(=O)c1cccc2nonc12)N1CCCc2ccccc21	4.05% (inactive)
CCOc1ccc(C(=O)Nc2nc(C)c(C(=O)OC)s2)cc1	-11% (inactive)
CCOc1ccc(S(=O)(=O)N2CN3CCN(C3)C2)cc1	-2.97% (inactive)
Cc1ccc(S(=O)(=O)N2CN3CCN(C3)C2)cc1	13.8% (inactive)
Cc1ccc(N2C(=O)c3ccccc3C2=O)cc1	-2.86% (inactive)
CC(=O)N(c1ccc(Cl)cc1)c1nc(C)cc(C)c1C#N	6.97% (inactive)
CCc1ccc(NC(=O)Nc2ccon2)cc1	-5.91% (inactive)
CCc1ccc(NC(=O)Nc2cnccn2)cc1	-5.86% (inactive)
S=C(NCc1ccncc1)Nc1ccc(Cl)cc1	-0.61% (inactive)
O=C(Nc1ccncc1)Nc1ccncc1	0.03% (inactive)
S=C(NCc1ccc(Cl)cc1)Nc1ccccc1	-8.41% (inactive)
O=C(Nc1ccncc1)Nc1ccc(F)c(Cl)c1	14.2% (inactive)
O=C1CCS/C(=N\N=C\c2ccc(Cl)cc2Cl)N1	6.05% (inactive)
CCc1ccc(-c2cc3c(=O)n(CC(=O)NCCCN4CCN(C)CC4)ncn3n2)cc1	5.21% (inactive)
CC1CCCCC1NC(=O)CSc1ccc([N+](=O)[O-])cc1 (stereo unspecified)	6.99% (inactive)
Cc1cc(-c2nnc3n2N=C(c2ccc(F)cc2)CS3)n[nH]1	-5.9% (inactive)
COc1ccccc1-n1c(C)cc(C=O)c1C	-1.75% (inactive)

Compound	inhibition
CCCc1nc(Cl)c(C#N)c2c1CCCC2	-3.33% (inactive)
CCOC(=O)Cc1cn2c(=O)cc(CSCC(=O)Nc3ccc(C)c(C)c3)nc2s1	-2.4% (inactive)
COc1cc2[nH]c3c(c2cc1OC)CCN1CCCC[C@@H]31	5.9% (inactive)
O=S(=O)(c1ccc(F)cc1)c1nc(-c2ccco2)oc1Nc1ccc(F)cc1	-12.3% (inactive)
C=CCn1c(SCC(=O)NC2CCS(=O)(=O)C2)nnc1-c1ccc(Cl)cc1 (stereo unspecified)	-6.21% (inactive)
O=C(CSc1nnc(C2COc3ccccc3O2)o1)Nc1ccc(F)cc1Cl (stereo unspecified)	-3.78% (inactive)
O=C(Nc1nnc(C2=COCCO2)o1)c1ccc(F)cc1	1.96% (inactive)
CCOC(=O)C1=C(COC(=O)C2(C)CC2(Cl)Cl)NC(=O)NC1c1ccc(OC)cc1 (stereo unspecified)	6.71% (inactive)
COc1ccccc1CNCC(=O)Nc1cc(S(=O)(=O)N2CCCCCC2)ccc1Cl	-6.34% (inactive)
CCN(c1ccc(C(O)(C(=O)OC)C(F)(F)F)cc1)S(=O)(=O)c1ccccc1 (stereo unspecified)	-2.75% (inactive)
CN(C)CCNC(=O)COc1ccc(Cl)cc1Cl	1.91% (inactive)
COc1ccc(Cl)cc1C(=O)NCCN(C)C	-0.53% (inactive)
CCCSc1nc(N)cc(=O)[nH]1	5.93% (inactive)
Cc1ccc2c(c1)c1c3n2CCN(C(=O)CCl)C3CCC1 (stereo unspecified)	7.2% (inactive)
Oc1ccc2c(c1)c1c3n2CCNC3CCC1 (stereo unspecified)	-4.83% (inactive)
Cc1ccc2c(c1)c1c3n2CCN(C(=O)CN2CCN(C)CC2)C3CCC1 (stereo unspecified)	4.43% (inactive)
c1ccc(-c2ccc3c(c2)c2c4n3CCN=C4CCC2)cc1	6.31% (inactive)
Cc1ccc2c(c1)c1c3n2CCCNC3CCC1 (stereo unspecified)	5.15% (inactive)
Cc1ccc2c(c1)c1c3n2CCN=C3CCC1	0.52% (inactive)
CCOP(=O)(c1ccccc1)C1(O)CCCCC1 (stereo unspecified)	14.1% (inactive)
Cc1ccc(S(=O)(=O)N2C(=O)CCC2C(=O)O/N=C(\N)c2ccccc2)cc1 (stereo unspecified)	-13.3% (inactive)
O=C(CN(C(=O)c1csnn1)c1ccccc1Cl)NC1CCCC1	13.4% (inactive)
O=C(O)c1cccc([N+](=O)[O-])c1C(=O)Nc1nc2ccccc2s1	4.78% (inactive)
CCn1c(CN2c3ccccc3Sc3ccccc32)n[nH]c1=S	4.44% (inactive)
